# From PubChem BioAssay (Tox21)
# Inconclusive results are not listed. Entries that show only a call come without a potency. The source made the active and inactive calls. Calls come from the whole dose curve; as a rule, active = well fitted cell-killing curve with a large enough effect in the repeat runs; inconclusive = weak or mixed curves, or effect the other way; inactive = flat fitted curve, though single readings scatter.
# Assay: Nuclear factor erythroid 2-related factor 2/antioxidant responsive element (Nrf2/ARE) small molecule agonists: qHTS cell viability counter screen in human keratinocytes (AID 1919968); note: nearly all actives have a fitted effect of over 55% in size
# Settings: KeratinoSens HaCaT ARE cells viability, CellTiter-Fluor, 24 h; series mostly up to 92.4 µM
# Source text: U.S. Tox21 Program National Center for Advancing Translational Sciences [NCATS] Division of Preclinical Innovation [DPI] U.S. Environmental Protection Agency [EPA] National Institutes of Environmental Health Sciences [NIEHS] National Toxicology Program [NTP] U.S. Food and Drug Administration [FDA] Tox21 Assay Overview: Oxidative stress has been implicated in the pathogenesis of a variety of diseases ranging from cancer to neurodegeneration. The antioxidant response element (ARE) signaling pathway plays an important role in the amelioration of oxidative stress. The KeratinoSens (Givaudan, Switzerland) is an in vitro test method which quantifies luciferase induction as a measure of activation of Keap1-Nrf2-antioxidationt/electrophile response element (ARE) dependant pathway in HaCaT human keratinocytes stably transfected with a selectable plasmid. The KeratinoSens assay is a cell-based assay with a reporter cell line to detect potential skin sensitizers by their ability to induce the Nrf2/ARE-response. The activation of the report gene under culture conditions can be detected by ONE-Glo Luciferase Assay System (Promega, Madison, WI). This cell line has been used to screen the Tox21 10K compound library to identify agonists that induce oxidative stress. The cytotoxicity of the Tox21 compound library against the KS-ARE cell line was tested in parallel by measuring the cell viability using CellTiter- Fluor assay system (Promega, Madison, WI) in the same wells.
# Tox21 Assay Protocol Summary: HaCaT derived cell line KeratinoSens were dispensed at 1,500 cells/5uL/well in 1536-well white wall/solid bottom plates using a Multidrop Combi (ThermoFisher Scientific, Waltham, MA) dispenser. After the assay plates were incubated at 37 C/5% CO2 for 5 h, 23 nL of compounds dissolved in DMSO, positive controls or DMSO only was transferred to the assay plate by a pintool workstation (Kalypsys, San Diego, CA). The plates were incubated at 37 C/5% CO2 for 23 h, followed by addition of 1uL/well of CellTiter-Fluor reagent into the assay plates using a Flying Reagent Dispenser (Aurora Discovery, San Diego, CA) for cell viability readout that measures cytotoxicity. After 1 h incubation at 37 C/5% CO2 the fluorescence intensity was measured using a ViewLux (PerkinElmer, Shelton, CT) plate reader.
# Potency is the fitted concentration of half-maximal effect.
Structure (SMILES),Potency,"activity change, negative = cytotoxicity"
CC(C)=CCC1=C(O)c2ccccc2C(=O)C1=O,inactive,
CN1CC(=O)N/C1=N/C(=O)Nc1cccc(Cl)c1,inactive,
CCN(CC)C(=O)Nc1ccc(OCC(O)CNC(C)(C)C)c(C(C)=O)c1 (stereo not given),inactive,
CC(C)(C)NC[C@H](O)COc1cccc2c1CCCC2=O,inactive,
CC1CCC(C(C)CS)CC1S (stereo not given),inactive,
Nc1ccc(C(=O)OCCCOC(=O)c2ccc(N)cc2)cc1,inactive,
CCC(=O)CC(C)CC (stereo not given),,1.61% [at 0.349 µM] (inactive)
Nc1ccc(C(=O)Oc2ccccc2)c(O)c1,inactive,
C1=CCC(c2ccccc2)CC1 (stereo not given),inactive,
Nc1ccc(F)c([N+](=O)[O-])c1,inactive,
Cc1cccc(C)n1,inactive,
CCCCCc1ccco1,inactive,
O=C(O)CC(C(=O)O)S(=O)(=O)O (stereo not given),inactive,
CCC(CO)(CO)COCC(CC)(CO)CO,inactive,
CCNC(=O)NCCCOc1cccc(CN2CCCCC2)c1,inactive,
CC1=CC(=O)CC(C)(C)C1=O,inactive,
Oc1c(Br)cc(Br)c2cccnc12,2.66 µM (active),
CC(C)(C)CC(=O)OCC(=O)[C@@]1(O)CC[C@H]2[C@@H]3CCC4=CC(=O)C=C[C@]4(C)[C@H]3[C@@H](O)C[C@@]21C,inactive,
Oc1cc(O)c(Cl)cc1Cl,inactive,
CN(C)C(=O)CNC(=O)Cc1ccccc1,inactive,

Structure (SMILES),Potency,"activity change, negative = cytotoxicity"
CC1(C)S[C@@H]2[C@H](NC(=O)C(C(=O)O)c3ccccc3)C(=O)N2[C@H]1C(=O)O (stereo not given in full),inactive,
O=C1NCN(c2ccccc2)C12CCN(CCCC(c1ccc(F)cc1)c1ccc(F)cc1)CC2,29.8 µM (active),
CC(=O)c1cccnc1,inactive,
COc1ccc(-n2nc(CCC(=O)N(C)O)cc2-c2ccc(Cl)cc2)cc1,inactive,
O=C(O)C[C@H](O)C[C@H](O)/C=C/c1c(C2CC2)nc2ccccc2c1-c1ccc(F)cc1,,-15.1% [at 19 µM] (inactive)
COC(=O)c1ccc(OC)cc1,inactive,
OC[C@H]1O[C@@H](O[C@@H]2[C@@H](CO)O[C@](O)(CO)[C@H]2O)[C@H](O)[C@@H](O)[C@H]1O,inactive,
O=C1OC(OC(=O)c2cccnc2Nc2cccc(C(F)(F)F)c2)c2ccccc21 (stereo not given),inactive,
O=S1OCCO1,inactive,
CC(CC(=O)O)CC(C)(C)C (stereo not given),inactive,
CCCCc1ccc(N)cc1,inactive,
CCCCN1CCCC[C@H]1C(=O)Nc1c(C)cccc1C,inactive,
CCc1cccc(CC)c1,inactive,
O=C1c2ccccc2C(=O)C1c1ccc2ccccc2n1,inactive,
CC[C@@H](N)CO,inactive,
O=C(CS)Nc1ccccc1,inactive,
CC(C)c1ccc2sc3ccccc3c(=O)c2c1,inactive,
O=CNNC=O,inactive,
Cc1nccn1CC1CCc2c(c3ccccc3n2C)C1=O (stereo not given),inactive,
CN(C)CCCSc1ccccc1NC(=O)/C=C/c1ccccc1,inactive,
